Publication PMC7819943, “Rice protein-binding microarrays: a tool to detect cis-acting elements near promoter regions in rice”
In all, about 68,000 sequences were measured (“fluorescence intensity (a.u.)”: median about 9,100, highest 2% from about 16,000 on). The full list was thinned out, with the highest values kept by preference.

Molecular target: OsWRKY34 (Oryza sativa, UniProt Q0JBA9 1-250)
Assay: protein-binding microarray (RPBM); PBS, 2% BSA, 51.3 ng/ul salmon testes DNA, 50 uM zinc acetate, 200 nM TF, 25 C, 1 h; high values mean tight binding
Conditions: protein: recombinant; tags: N-terminal polyhistidine and DsRed monomer fusion (pET32a); label: CyDye5-dUTP incorporated in the synthesized complementary strand; 3' TTTTT single-stranded linker to array surface; dsDNA, one strand shown
How it was run: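 Using Ni–NTA, transcription factors fused N-terminally to polyhistidine and DsRed were purified after expression in E. coli BL21-CodonPlus. These were incubated at 200 nM with a blocked, double-stranded custom Agilent array for 1 h at 25 °C in a buffer containing 50 µM zinc acetate, and the array was washed. The binding signal is per-feature fluorescence intensity (arbitrary units) on an Axon 4000B scanner.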

Chain of OsWRKY34 (Q0JBA9 entry or part of it): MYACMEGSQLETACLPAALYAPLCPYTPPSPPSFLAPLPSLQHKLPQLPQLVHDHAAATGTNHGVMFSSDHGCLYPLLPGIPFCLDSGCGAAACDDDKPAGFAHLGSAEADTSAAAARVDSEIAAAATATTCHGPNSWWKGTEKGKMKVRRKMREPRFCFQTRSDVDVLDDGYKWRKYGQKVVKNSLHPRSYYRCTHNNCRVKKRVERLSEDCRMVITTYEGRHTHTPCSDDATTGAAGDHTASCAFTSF

Sequence | binding signal
CGGGCGGCGGGTGCGGACTGCGGAGGAGGCTGGCGGGGCACGGAGTCACCTAGTGCAG | 8630 fluorescence intensity (a.u.)
GATGACGTTGTTAACTTTTTATCACACGTTTGACCATTCGCGGAGTCACCTAGTGCAG | 8510 fluorescence intensity (a.u.)
AGGTGGTGTAGCGCGCGCGGGTGGGGTTGGGTTACGTGGTCGGAGTCACCTAGTGCAG | 15600 fluorescence intensity (a.u.)
CCCGCTCGCTCTCGTGCTGTCCGCCGACCTCAGCTCGCTCCGGAGTCACCTAGTGCAG | 10000 fluorescence intensity (a.u.)
GTTCCAAAATTTTTCTTTAAACTTCCAACATTTTCATCACCGGAGTCACCTAGTGCAG | 9190 fluorescence intensity (a.u.)
ATGGTGGGCTGTGGGTGCATGGTTTTGCTGGTCGCACCCACGGAGTCACCTAGTGCAG | 11100 fluorescence intensity (a.u.)
GCCTTGTCTATTGCCTCAGAAGTTGGTTACCCTGTTGTTGCGGAGTCACCTAGTGCAG | 8150 fluorescence intensity (a.u.)
TCCCGTACGCCTCTACTACCTCTTTTACCTGCGTGCCTTCCGGAGTCACCTAGTGCAG | 11100 fluorescence intensity (a.u.)
CATATCTAACTTTTGACCATCCGTTTTATTTAAAAAAATACGGAGTCACCTAGTGCAG | 8310 fluorescence intensity (a.u.)
CACCCACCAAGTACTCTTTTTACTTTTACCACAGCGCATACGGAGTCACCTAGTGCAG | 9050 fluorescence intensity (a.u.)
ATCCTGATCAGATTCTGAACTCCTTTTCTCTCTGCGCCCACGGAGTCACCTAGTGCAG | 8480 fluorescence intensity (a.u.)
GCTTGTTTCTTTGCTGAATTATTATTTTGCTCATTCCACTCGGAGTCACCTAGTGCAG | 10300 fluorescence intensity (a.u.)
ATTTCTAACTTTTTTTCCCATTGTTTTGTTTGTCTTATTTCGGAGTCACCTAGTGCAG | 8920 fluorescence intensity (a.u.)
CTGTATCCCCATTCGCTGTCAAAATTCAATTCACTGTCTTCGGAGTCACCTAGTGCAG | 9640 fluorescence intensity (a.u.)
AGTGGATGAGTTTGAGTTTTAGGATTTAGTGGGGTATTATCGGAGTCACCTAGTGCAG | 15100 fluorescence intensity (a.u.)
ATGACATGTCATGGGACTTACTTTACATGGTTTTGAATACCGGAGTCACCTAGTGCAG | 8140 fluorescence intensity (a.u.)
GCTCTCATGGCCTCACACACCGCGCCATTGCCATCGTTTCCGGAGTCACCTAGTGCAG | 17000 fluorescence intensity (a.u.)
TCTCTTCGCTCTGCCCACTTGCTAAACCATACCGGCGATACGGAGTCACCTAGTGCAG | 9960 fluorescence intensity (a.u.)
CCCGTCAACGCCACCTCACCGTTGACGTTGCCACTCTCTTCGGAGTCACCTAGTGCAG | 16800 fluorescence intensity (a.u.)
GATAACATGTTGTAGTCTTCCAGGGGTGGGTGTTAGCTGTCGGAGTCACCTAGTGCAG | 16700 fluorescence intensity (a.u.)
CCCTCCCGTCAGTTGACCGTTAGTTGACCGTGTATTTTCTCGGAGTCACCTAGTGCAG | 12200 fluorescence intensity (a.u.)

Sequence | binding signal
TCTCTCTCACTCTTCCGGTCTTCCCTGGGCAGGCTAGCCGCGGAGTCACCTAGTGCAG | 8840 fluorescence intensity (a.u.)
AACATAAACACACATCATTTCCTGTCCCTTGCACGCTACGCGGAGTCACCTAGTGCAG | 10000 fluorescence intensity (a.u.)
GAATCCACCGCATTTTTCCGCCGCCCCACGCGGCGCCACCCGGAGTCACCTAGTGCAG | 19700 fluorescence intensity (a.u.)
CTCCACTGCTCTGATGCTCTCTCTCTCTCTCTCTTCACGCCGGAGTCACCTAGTGCAG | 10800 fluorescence intensity (a.u.)
CACTTACACTTTCATTTTCGCTTCATGTAAAATAGTCAACCGGAGTCACCTAGTGCAG | 8980 fluorescence intensity (a.u.)
CAATCCGGACCATATAAGTGTTTTCCTTTTTTAATTCTTTCGGAGTCACCTAGTGCAG | 11300 fluorescence intensity (a.u.)
CCTGTTTTTTGTTTTTGGTGGTGGTTCCGTCTCGGTTAATCGGAGTCACCTAGTGCAG | 9840 fluorescence intensity (a.u.)
CCCCTCGAGTCTGATCCTCCCACTACCAACGTCCACCGGCCGGAGTCACCTAGTGCAG | 9210 fluorescence intensity (a.u.)
ATCGGGGTTGTTGTTTTTGTAGCTGCTTAAGCTTTTTATTCGGAGTCACCTAGTGCAG | 14100 fluorescence intensity (a.u.)
ACATGTGGAGGGAACAGGGCGTGGAATCAAGGGTCGGGATCGGAGTCACCTAGTGCAG | 8290 fluorescence intensity (a.u.)
TCCTCGCGTTCTTTTTCTCCACCGAGACCACCGGCGCTCTCGGAGTCACCTAGTGCAG | 9050 fluorescence intensity (a.u.)
GGCTCGCGGAGGGCGGGGCTGGGATGGTGGCGGATGGGAGCGGAGTCACCTAGTGCAG | 10800 fluorescence intensity (a.u.)
CTGTAGAGAAATACTACACTACTGTACACTACATTCCTGCCGGAGTCACCTAGTGCAG | 8350 fluorescence intensity (a.u.)
CAGAGTGCAAGCCAATCATCGCCACCACGCTACGCTACACCGGAGTCACCTAGTGCAG | 8130 fluorescence intensity (a.u.)
CCTCCTTTCCTAAATATTTGACGCCGTTGACTTTTTTAAACGGAGTCACCTAGTGCAG | 13500 fluorescence intensity (a.u.)
GCACGCATGCAGTTCCTTGACCAATTCTCACATCAACCACCGGAGTCACCTAGTGCAG | 9100 fluorescence intensity (a.u.)
TTGGGTTGGGTTGGGTGGTCCATTCTGTACGGTGCGCCGGCGGAGTCACCTAGTGCAG | 19600 fluorescence intensity (a.u.)
TATTGCACCTTTTCTCTATTGTTTTGAATTCAGTGAAGATCGGAGTCACCTAGTGCAG | 11600 fluorescence intensity (a.u.)
GAGCATTGGGTTGGGCCTTCCTTTCTTGTATTCGGCTTCTCGGAGTCACCTAGTGCAG | 16500 fluorescence intensity (a.u.)
ATACTACCTCCGTTTTTTAATAGATGACGTCGTTGACTTTCGGAGTCACCTAGTGCAG | 14600 fluorescence intensity (a.u.)
TGTTCGCGTCCATCGTTGACTTTTTCAACGCCATGCACGCCGGAGTCACCTAGTGCAG | 30900 fluorescence intensity (a.u.)
